Laboratory results taken from PubChem BioAssay (Tox21).
Inconclusive results are not listed. The source made the active and inactive calls. The call rests on the fitted dose curve; in most records, active means well fitted activation curve with a large enough effect in the signal ratio in the repeat runs (not every such curve was filed as active); inconclusive means weak or mixed curves, or effect the other way; inactive means flat fitted curve, though single readings scatter; the % refers to the signal ratio.

The compounds below were run against Estrogen receptor beta (Homo sapiens) (UniProt Q92731) (assay: qHTS assay to identify small molecule agonists of the estrogen receptor beta (ER-beta) signaling pathway (AID 1259377)). Conditions: ER-beta-UAS-bla HEK293T, beta-lactamase FRET ratio, 16 h; series mostly up to 92.4 µM; activation: at the top concentration.
Excerpt: U.S. Tox21 Program National Center for Advancing Translational Sciences [NCATS] NIH Chemical Genomics Center [NCGC] U.S. Environmental Protection Agency [EPA] National Institutes of Environmental Health Sciences [NIEHS] National Toxicology Program [NTP] U.S. Food and Drug Administration [FDA] Tox21 Assay Overview: Estrogen receptor (ER), a nuclear hormone receptor, plays an important role in development, metabolic homeostasis and reproduction. Two subtypes of ER, ER-alpha and ER-beta, have similar expression patterns with some uniqueness in both types. Endocrine disrupting chemicals (EDCs) and their interactions with steroid hormone receptors like ER causes disruption of normal endocrine function. To identify the compounds that activate ER signaling, an ER beta-UAS-bla GripTite cell line (Life technologies, Madison, WI, USA) containing a beta-lactamase reporter gene under the control of an Upstream Activator Sequence (UAS) was used to screen Tox21 10K compound library.
Tox21 Assay Protocol Summary: ER-beta-UAS-bla HEK293T cells were dispensed at 2,000 cells/5 uL of assay medium containing 2% charcoal stripped FBS per well into black wall/clear-bottom 1536-well plates using a Multidrop Combi (ThermoFisher Scientific, Waltham, MA) dispenser. After the assay plates were incubated at a 37C and 5% CO2 for 6 hr, 23 nL of compounds dissolved in DMSO, positive controls or DMSO only was transferred to the assay plate by a Pintool station (Kalypsys, San Diego, CA). The plates were incubated at 37C and 5% CO2 for 16 hr. Then 1 uL of LiveBLAzerTM B/G FRET substrate was added using a BioRAPTR FRD (Flying Reagent Dispenser, Aurora Discovery, San Diego, CA). After the plates were incubated at room temperature for 2 hours, fluorescence intensity was measured by an Envision plate reader (PerkinElmer, Shelton, CT).
On the % scale 0 is the no-effect control and ±100 the full control effect.

Sequence of Estrogen receptor beta (Homo sapiens) (Q92731 whole entry, looked up): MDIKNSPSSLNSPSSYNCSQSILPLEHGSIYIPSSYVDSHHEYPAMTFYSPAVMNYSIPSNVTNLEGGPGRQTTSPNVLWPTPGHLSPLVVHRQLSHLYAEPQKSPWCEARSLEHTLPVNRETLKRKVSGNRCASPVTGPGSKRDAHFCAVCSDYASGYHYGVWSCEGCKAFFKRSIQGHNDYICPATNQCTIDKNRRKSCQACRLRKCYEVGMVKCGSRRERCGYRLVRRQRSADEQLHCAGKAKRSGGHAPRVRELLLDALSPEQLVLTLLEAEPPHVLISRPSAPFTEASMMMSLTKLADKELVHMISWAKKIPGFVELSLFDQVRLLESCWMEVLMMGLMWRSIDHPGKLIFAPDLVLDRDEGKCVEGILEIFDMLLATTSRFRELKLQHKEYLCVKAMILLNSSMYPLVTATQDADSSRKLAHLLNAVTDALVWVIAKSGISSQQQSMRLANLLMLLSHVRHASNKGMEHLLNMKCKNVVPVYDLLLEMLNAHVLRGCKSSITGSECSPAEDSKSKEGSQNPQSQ

Row | Structure (SMILES) | activation
1 | CC(C)OC(=O)CCC(=O)OC(C)C | -2.26% (inactive)
2 | CCCCCCCCCCCCCCCCCC#N | -2.72% (inactive)
3 | O=C(O)CCCCCC(=O)O | 0.248% (inactive)
4 | CN1C[C@@H]2C[C@H]1CN2c1cc2c(cc1F)c(=O)c(C(=O)O)cn2C1CC1 | 1.21% [at 19 µM] (inactive)
5 | COc1cc(OC)nc(O[C@H](C(=O)O)C(OC)(c2ccccc2)c2ccccc2)n1 | 0.451% [at 42.5 µM] (inactive)
6 | N[C@@H](Cc1ccc(O)cc1)C(=O)O | 4.88% [at 8.39 µM] (inactive)
7 | COc1cc2c(cc1OC)C(=O)C(CC1CCN(Cc3ccccc3)CC1)C2 (stereo not given) | 2.77% [at 42.5 µM] (inactive)
8 | COP(=O)(O)OP(=O)(O)OC | 7.9% (inactive)
9 | CC(=O)O[C@@H]1CC2CCC1(C)C2(C)C (stereo not given in full) | 1.09% (inactive)
10 | CC1(C)[C@H]2CC[C@](C)(C2)[C@H]1O | -0.826% (inactive)
11 | C=CCCCCCCCCC(=O)OCCCC | -1.8% (inactive)
12 | COc1cc(/C=C/C(N)=O)cc(OC)c1OC | 0.845% [at 42.5 µM] (inactive)
13 | C=CC(=O)OCC1CCCO1 (stereo not given) | 5.21% (inactive)
14 | OC1(c2ccc(Cl)cc2)CCNCC1 | -0.952% [at 42.5 µM] (inactive)
15 | COC(=O)c1ccccc1C(=O)O | -1.39% (inactive)
16 | Cn1nnc2c(C(N)=O)ncn2c1=O | 0.541% [at 42.5 µM] (inactive)
17 | CC(C)C[C@@H]1[C@H](c2ccccc2)OC(=O)N1CCCN1CCCCCC1 | 7.43% [at 42.5 µM] (inactive)
18 | CC1OCCC1=O (stereo not given) | 2.81% (inactive)
19 | CN(C)CC/C=C1/c2ccccc2COc2ccc(CC(=O)O)cc21 | 1.77% [at 42.5 µM] (inactive)
20 | COc1cc2c(cc1OC)CN(C(=O)[C@H](C)N[C@@H](CCc1ccccc1)C(=O)O)[C@H](C(=O)O)C2 | -0.494% [at 42.5 µM] (inactive)

Row | Structure (SMILES) | activation
21 | Cc1ccc(C(=O)O)cc1[N+](=O)[O-] | 2.76% (inactive)
22 | COc1ccc(CCO)cc1 | 0.19% (inactive)
23 | CCN(CC)CCN | -0.81% [at 42.5 µM] (inactive)
24 | CC(=O)CC(=O)Nc1ccc(C)cc1C | 0.232% (inactive)
25 | CCCC(CC)c1ccccc1 (stereo not given) | 1.3% (inactive)
26 | CCCCCCCCCCCCCCC(=O)NC(CO)CCCCCCCCCCCCCC (stereo not given) | -0.16% (inactive)
27 | CC1c2ccccc2CN1NC(=O)c1ccc(Cl)c(S(N)(=O)=O)c1 (stereo not given) | 7.93% [at 42.5 µM] (inactive)
28 | CC(=O)C1C(=O)C=C(C)OC1=O (stereo not given) | 0.928% (inactive)
29 | C/C(=C1\CCOC(=O)S1)N(C=O)Cc1cnc(C)nc1N | -0.301% [at 42.5 µM] (inactive)
30 | C[C@H]1[C@@H](c2ccccc2)NC(=O)N1C | -0.673% (inactive)
31 | CC(=O)CCc1ccc(OC(C)=O)cc1 | 3.59% (inactive)
32 | [O-][n+]1cccc(/C(Cl)=N/OC[C@@H](O)CN2CCCCC2)c1 | 0.695% [at 42.5 µM] (inactive)
33 | CC(C)(C)NC[C@H](O)COc1cccc2c1CCCC2=O | 4.04% [at 42.5 µM] (inactive)
34 | CC(C)(CO)C(O)C(=O)NCCCO (stereo not given) | -0.194% (inactive)
35 | CC(=O)OCC(=O)Nc1cc(C#N)cc(NC(=O)COC(C)=O)c1Cl | -0.852% [at 42.5 µM] (inactive)
36 | CC(S)C(C)S (stereo not given) | 4.7% (inactive)
37 | CC1=C(C(=O)O)N2C(=O)[C@@H](NC(=O)[C@H](N)C3=CCC=CC3)[C@H]2SC1 | -1.68% [at 42.5 µM] (inactive)
38 | CC(=O)O[Si](C)(OC(C)=O)OC(C)=O | 0.0763% (inactive)
39 | CSc1cnccn1 | -0.314% (inactive)
40 | CC(Oc1cc(Cl)ccc1Cl)C(=O)O (stereo not given) | 0.111% (inactive)
